TcdB inh – blocks C. difficile toxin B glycohydrolase activity; P18177; TcdB glycohydrolase enzymatic assay, plate reader; inhibition, % at 9.99 µM; 350,000 compounds, 0.24% hits; AID 652162; in the data active means inhibition above about 10%
Target sequence (P18177 whole entry, looked up): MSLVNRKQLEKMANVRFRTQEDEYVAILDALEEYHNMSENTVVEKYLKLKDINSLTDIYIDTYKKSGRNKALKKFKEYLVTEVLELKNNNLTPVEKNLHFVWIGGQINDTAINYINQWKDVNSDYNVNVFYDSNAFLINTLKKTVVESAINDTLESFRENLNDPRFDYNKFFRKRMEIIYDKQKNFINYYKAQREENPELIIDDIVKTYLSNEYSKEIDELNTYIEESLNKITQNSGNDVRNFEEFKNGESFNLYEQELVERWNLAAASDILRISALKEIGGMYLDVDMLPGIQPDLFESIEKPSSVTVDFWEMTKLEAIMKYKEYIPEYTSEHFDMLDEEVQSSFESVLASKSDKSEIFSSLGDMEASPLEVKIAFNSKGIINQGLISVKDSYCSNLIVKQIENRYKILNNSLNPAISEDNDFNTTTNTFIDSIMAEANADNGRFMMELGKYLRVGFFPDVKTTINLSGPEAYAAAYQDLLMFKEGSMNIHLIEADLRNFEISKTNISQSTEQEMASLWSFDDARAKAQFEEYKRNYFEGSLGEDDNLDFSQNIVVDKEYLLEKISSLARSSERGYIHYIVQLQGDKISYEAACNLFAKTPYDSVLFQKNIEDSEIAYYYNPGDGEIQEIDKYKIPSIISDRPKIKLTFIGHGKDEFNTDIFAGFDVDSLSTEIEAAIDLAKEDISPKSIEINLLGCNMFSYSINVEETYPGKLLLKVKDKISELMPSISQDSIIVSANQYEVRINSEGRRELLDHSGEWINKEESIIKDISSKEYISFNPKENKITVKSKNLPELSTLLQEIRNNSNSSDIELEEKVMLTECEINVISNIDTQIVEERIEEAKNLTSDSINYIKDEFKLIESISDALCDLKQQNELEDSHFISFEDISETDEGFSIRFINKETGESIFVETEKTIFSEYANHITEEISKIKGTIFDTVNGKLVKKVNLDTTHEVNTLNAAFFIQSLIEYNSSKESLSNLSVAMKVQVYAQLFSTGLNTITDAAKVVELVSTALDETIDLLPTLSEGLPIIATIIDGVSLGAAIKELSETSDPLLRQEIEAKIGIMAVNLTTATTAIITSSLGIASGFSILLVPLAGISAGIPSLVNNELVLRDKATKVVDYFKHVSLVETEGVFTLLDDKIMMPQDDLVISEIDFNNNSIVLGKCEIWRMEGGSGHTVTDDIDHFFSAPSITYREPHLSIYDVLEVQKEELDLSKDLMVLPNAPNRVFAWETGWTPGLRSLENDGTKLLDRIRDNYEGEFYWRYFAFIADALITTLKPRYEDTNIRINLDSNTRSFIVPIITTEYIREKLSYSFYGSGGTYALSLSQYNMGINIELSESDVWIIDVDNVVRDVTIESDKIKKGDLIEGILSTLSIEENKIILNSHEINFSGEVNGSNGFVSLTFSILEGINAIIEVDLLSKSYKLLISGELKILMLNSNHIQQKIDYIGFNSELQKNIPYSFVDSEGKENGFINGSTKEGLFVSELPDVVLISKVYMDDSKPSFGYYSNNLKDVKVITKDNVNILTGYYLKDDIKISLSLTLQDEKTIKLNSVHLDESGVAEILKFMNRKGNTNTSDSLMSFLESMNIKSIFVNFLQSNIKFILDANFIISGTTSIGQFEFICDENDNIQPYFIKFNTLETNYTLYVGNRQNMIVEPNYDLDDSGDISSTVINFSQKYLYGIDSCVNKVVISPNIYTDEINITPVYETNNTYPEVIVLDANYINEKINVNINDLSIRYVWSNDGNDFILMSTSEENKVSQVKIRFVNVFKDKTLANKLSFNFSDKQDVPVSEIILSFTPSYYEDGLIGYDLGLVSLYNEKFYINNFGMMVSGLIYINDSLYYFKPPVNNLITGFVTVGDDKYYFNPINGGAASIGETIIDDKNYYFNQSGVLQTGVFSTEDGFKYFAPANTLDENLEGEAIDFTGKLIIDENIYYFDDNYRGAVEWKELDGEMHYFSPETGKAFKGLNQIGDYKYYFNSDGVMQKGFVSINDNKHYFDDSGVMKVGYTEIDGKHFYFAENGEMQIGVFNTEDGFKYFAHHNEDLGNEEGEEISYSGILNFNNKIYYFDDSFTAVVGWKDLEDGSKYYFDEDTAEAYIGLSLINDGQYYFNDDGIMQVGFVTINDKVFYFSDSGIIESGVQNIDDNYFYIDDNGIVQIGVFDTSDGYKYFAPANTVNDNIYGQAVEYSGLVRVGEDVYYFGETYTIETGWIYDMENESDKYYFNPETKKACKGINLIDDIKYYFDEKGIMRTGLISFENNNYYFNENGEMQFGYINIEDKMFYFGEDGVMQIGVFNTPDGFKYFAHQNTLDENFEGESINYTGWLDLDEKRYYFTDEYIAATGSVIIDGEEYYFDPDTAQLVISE
PfHsp40 yeast – rescue of PfHsp40-mediated yeast toxicity | 340,000 compounds, 0.68% hits | growth rescue, % at 12.5 µM | S. cerevisiae expressing PfHsp40, growth rescue, ATP luminescence; in the data active means growth rescue above about 28%, passing the limit was not always enough; inconclusive means no clear call, values can overlap the other calls;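 further: yeast W303a lacking pdr1 and pdr3 grown in galactose medium; growth measured after three days at 30 °C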
Sa RN4220 lethal – S. aureus RN4220 growth inhibition. OD600, 16 h. inhibition, % (no concentration beside the values). 330,000 compounds, 0.33% hits. AID 1259311; in the data active means inhibition above about 85%;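 further: plate controls were untreated cells for no effect and reference antibiotic for full effect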
Mtb hypoxia rep – inhibitors of hypoxia-regulated fluorescent reporter in Mycobacterium tuberculosis. M. tuberculosis hypoxia-regulated fluorescent reporter, fluorescence. fluorescence inhibition, % (no concentration beside the values). 300,000 compounds, 0.1% hits. AID 1159583; in the data active means fluorescence inhibition mostly above about 23%, no sharp cut-off; inactive means mostly below about 17%
MazF activator – activators of E. coli MazEF toxin-antitoxin RNase; P0AE70; FAM/BHQ RNA-DNA oligo cleavage fluorescence, 5 h; activation, % at 20 µM; 350,000 compounds, 0.32% hits; in the data active means activation above about 50%
ugtP null kill – kills S. aureus RN4220 lacking UgtP | S. aureus RN4220 ugtP deletion, OD600 growth, 16 h | growth inhibition, % (no concentration beside the values) | 330,000 compounds, 0.54% hits; in the data active means growth inhibition above about 68%;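 further: plate controls were untreated wells for no effect and antibiotic for full effect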
* hit, by the source's call; ? = inconclusive; . = no result given. Only some compounds are listed: those with a hit (about 1.3% of all), similar ones and a draw of the others.

SMILES	TcdB inh	PfHsp40 yeast	Sa RN4220 lethal	Mtb hypoxia rep	MazF activator	ugtP null kill
C[C@@H]1CN([C@H](C)CO)C(=O)c2cc(NS(=O)(=O)c3cccs3)ccc2O[C@@H](C)CCCCO[C@@H]1CN(C)C(=O)Cc1ccccc1	0.5	.	.	.	.	.
Fc1ccc(-[n+]2nc(Nc3ccccc3)sc2-c2c(Cl)cccc2Cl)cc1	1.1	0.1	.	.	-1.1	.
C[C@H](NC(=O)C[C@@H]1C[C@H]2c3cc(N(C)C)ccc3O[C@H]2[C@@H](CO)O1)c1ccccc1	-55.3	.	.	.	.	.
CCN1C(=O)N[C@@H](c2ccccc2)[C@@H](C(=O)OC)[C@H]1C	0.6	33.4*	.	.	0.9	.
COC(=O)c1cccc(NC(=S)Nc2ccc(Cl)c(Cl)c2)c1	0.6	-1.6	100.0*	-9.4	0.9	89.7*
COc1cccc(S(=O)(=O)Nc2ccc3c(c2)OC[C@H](C)NC[C@@H](C)[C@@H](OC)CN(C)C3=O)c1	1.4	.	.	.	.	.
Oc1c(Br)cc(-c2ccccc2)cc1Br	2.9	579.5*	24.0	17.9	-15.8	8.4
Cc1ccc(C(C)NC(=S)NCc2ccc(F)cc2)c(C)c1 (configuration not stated)	1.7	117.4*	-6.7	0.8	0.0	-18.3
COC(=O)C1C(O)C(C)C(O)C(C)C=CC=C(C)C(=O)Nc2c(C)c(OC(C)=O)c3c(c2O)C(=O)C(C)=C2OCOC(=C23)C(C)=CC(C)(O)C(O)C(C)C1O (configuration not stated)	.	.	98.9*	.	.	99.7*
COc1ccc(NC(=O)Nc2cccc3c2O[C@@H](CN(C)S(=O)(=O)c2ccc(Cl)cc2)[C@H](C)CN([C@@H](C)CO)C3=O)cc1	0.3	.	.	.	.	.
CC1CCC/C(=C\c2ccc(O)cc2)C1=O (configuration not stated)	36.5*	0.8	9.8	5.1	0.0	17.4
Cc1ccc(S(=O)(=O)N[C@H]2CC[C@@H](CC(=O)NCc3ccccc3F)O[C@@H]2CO)cc1	1.3	.	.	.	.	.
COc1cc2cnc(-c3ccccc3)c(C(=O)c3ccc(F)cc3)c2cc1OC	1.2	411.4*	11.7	8.0	-0.9	-10.6
O=C(CN1/C(=C(/O)c2ccccc2)C(=O)c2ccccc2S1(=O)=O)c1ccccc1	.	79.8*	20.5	2.6	2.5	-7.5
O=[N+]([O-])c1ccc(C=NNc2ccccc2)cc1	0.5	30.1*	1.4	9.2	28.2	-17.7
O=[N+]([O-])c1ccc(N/N=C/c2ccccc2)c(F)c1	-1.0	1.0	.	.	234.4*	.
CCCCOC1(c2ccccc2)OC(=O)c2ccccc21 (configuration not stated)	.	-1.7	2.1	10.0	0.7	41.7
OCC[C@H]1C[C@H](O)[C@@H](O)[C@@]2(Cc3ccccc3CO2)O1	14.3*	-1.0	.	.	7.7	.
O=C(O)c1cccc(N2C(=O)/C(=C/c3ccc(SCc4ccc(Cl)cc4)o3)SC2=S)c1	-2.6	2.5	11.5	15.0	573.5*	27.1
CN1CCN(c2ccc(NC(=S)NC(=O)c3cccc4c(Cl)cccc34)cc2)CC1	1.5	-3.0	-3.7	-10.8	36.6	97.8*
CO[C@@H]1CN(C)C(=O)c2ccc(NS(C)(=O)=O)cc2OC[C@H](C)N(Cc2cccnc2)C[C@@H]1C	-1.2	.	.	.	.	.
CN(C)CCCCCCNC(=O)[C@@H]1C[C@@H]2C(=O)N3CCC[C@H]3C(=O)N2[C@@H]1c1ccc(O)cc1	-8.2	.	.	.	.	.
Cc1c(C(=O)NN=Cc2cccc(O)c2)nnn1-c1nonc1N	.	.	-1.2	-6.6	.	-4.5
Cc1ccccc1S(=O)(=O)N1[C@H](C#N)[C@@H](c2ccccc2)[C@@H]1CO	0.9	.	.	.	.	.
COC[C@H]1OC(=O)c2coc3c2[C@@]1(C)C1=C(C3=O)[C@@H]2CCC(=O)[C@@]2(C)C[C@H]1OC(C)=O	-5.4	122.8*	.	.	67.3*	.
SMILES	TcdB inh	PfHsp40 yeast	Sa RN4220 lethal	Mtb hypoxia rep	MazF activator	ugtP null kill
CCCc1nnc(NC(=O)c2c(O)c3cccc4c3n(c2=O)CC4)s1	.	.	100.6*	56.0*	2.3	100.3*
Cc1cc(C2C(C#N)=C(N)OC3=C2C(=O)CCC3)c(C)s1 (configuration not stated)	.	-0.7	0.5	.	2.3	8.1
CCOC(=O)C(NC(=O)Nc1ccc(F)cc1F)(Oc1ccc(F)cc1)C(F)(F)F (configuration not stated)	1.5	0.0	84.7*	5.3	-1.8	71.4
COCC(=O)N1CC2(C1)CN(Cc1cccc(Cl)c1)[C@@H](CO)c1[nH]c3cc(OC)ccc3c12	0.6	.	.	.	.	.
Cc1nc(N2CCN(C(=O)c3ccco3)CC2)c2c3c(sc2n1)CCCC3	.	?	19.0	11.3	10.9	77.7
O=C(NN=Cc1ccc[nH]1)c1ccc2c(c1)OCO2	.	.	10.0	7.2	.	4.8
Cc1ccc(N2C(=O)N3C(c4cccc(C)c4)C4C(=O)N(Cc5ccccc5)C(=O)C4[C@]3(C)C2=O)cc1 (some centres not stated)	.	.	2.4	-10.7	.	2.4
O=C1C=C(O)c2c(O)cc(O)c(O)c2C1=O	-1.3	247.5*	48.4	.	-70.8	-9.9
CCN(CC)c1ccc(C=NNc2ccc(C)cc2)c(O)c1	.	.	0.4	17.8	.	26.1
COCc1c(Br)c(C)nc(OCC(=O)N/N=C/c2ccc(C)o2)c1C#N	10.7*	-1.6	.	.	3.8	.
Cc1ccc(C2C3C(=O)N(C)C(=O)C3[C@]3(Cc4ccccc4)C(=O)N(Cc4ccccc4)CC(=O)N23)o1 (some centres not stated)	.	.	-0.7	-0.4	.	1.0
CCCC(=O)NC(c1ccc(C)cc1)c1ccc2cccnc2c1O (configuration not stated)	.	?	.	.	3.8	.
O=C(N/N=C/c1cc(Br)ccc1O)c1ccccc1Cl	.	465.8*	.	.	-2.9	.
O=C1[C@@H]2[C@H](C(=O)N1O)[C@H]1C=C[C@@H]2C1	.	33.9*	3.7	9.5	-6.0	6.0
CC(=O)Nc1ccc(/C=N\NC(=O)CNS(=O)(=O)c2ccc([N+](=O)[O-])cc2)cc1	1.4	1.0	.	.	0.3	.
C/C(=N\Nc1ccc([N+](=O)[O-])cc1)c1ccco1	1.2	64.2*	.	.	0.8	.
Cc1cc(NS(=O)(=O)c2ccc(CC(C)C)cc2)no1	.	39.9*	5.7	1.8	-5.3	-9.0
CC1(C)CC1C(=O)Nc1ccc([N+](=O)[O-])cc1Br (configuration not stated)	.	-0.3	5.7	9.5	-2.0	9.1
COc1ccc(CN(C)C[C@@H]2Oc3ccc(NC(=O)Nc4c(C)noc4C)cc3C(=O)N([C@@H](C)CO)C[C@H]2C)cc1	0.1	.	.	.	.	.
COc1ccc(NC(=S)NCCC(c2ccccc2)c2ccccc2)c(OC)c1	.	38.9*	-4.6	.	-2.4	27.5
Cn1cc(C(=O)OCC(=O)NC2(C#N)CCCCC2)c2ccccc21	0.9	0.8	5.3	-2.6	2.4	9.3
Cc1cccc(CSc2nnnn2-c2ccccc2)c1	.	32.6*	4.7	10.6	-11.1	-9.7
Cc1cc2c(=Cc3ccc(N(C)C)cc3)c3ccccc3n2[n+]1C	-0.2	179.6*	.	.	-79.6	.

Screens from PubChem.
